# Where “and” joins values, the source holds several entries; their conditions need not be identical. Identical values can stand only once. A structure can be active in one record and inactive in another. Calls of active or inactive are those of the source. Unless noted, no stated cut-off is given here; in the data, active means parasite load remaining mostly below about 12% (no sharp cut-off); inactive means mostly above about 10%.
# Legend:
# [1] = compounds altering viability of human ES cells (AID 493140; call rule not given here;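 further: cells exposed to compounds for four days before counting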); conditions: human embryonic stem cell survival screen; stronger effect = higher value
# [2] = P. berghei load reduction in hepatocytes – cell-based, HepG2, luciferase luminescence, HepG2 viability, primary screen (AID 624349);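 further: 100% = mean of DMSO negative control wells on the same plate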; conditions: P. berghei liver stage in HepG2, luciferase luminescence, concentration not given here; parasite load remaining: stronger effect = lower value; viability: measured here: HepG2 viability without parasites
# [3] = Wnt pathway potentiators raising nuclear beta-catenin – imaging, WNT3A-conditioned medium, mouse C2C12, NPC library, primary screen (AID 1117326; in the data active means nuclear beta-catenin stimulation mostly above about 4.2%, no sharp cut-off; inactive means mostly below about 10%); conditions: stronger effect = higher value
# [4] = stimulators of insulin release from INS-1E, primary screen, cell-based, 5 mM glucose, NPC library (AID 1117329;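 active means compound raises insulin release from rat beta cells at 5 mM glucose, no numeric limit stated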); conditions: rat INS-1E insulin secretion, at 10 µM, stronger effect = higher value
# [5] = growth inhibition of GSK3B-pretreated HCT116 cells – cell-based, CellTiter-Glo, 0.2 to 20 µM (AID 1117336;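 active means compounds lowering colon cancer cell viability after pretreatment blocking the GSK3B kinase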); conditions: HCT116 viability after GSK3B inhibitor, at 20 µM, stronger effect = higher value
# [6] = inhibition of endothelial tube formation, primary screen, imaging, VEGF stimulated, CD31 staining, tube area, NPC library (AID 1117340;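 active means compound that reduces growth-factor-driven endothelial tube area in a mixed cell culture, no cutoff stated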); conditions: VEGF-stimulated ADSC/ECFC co-culture, at 10 µM, stronger effect = higher value
# [7] = GLP1 release stimulators, primary, NCI-H716, NPC library (AID 1117341;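 active means compound raises GLP1 secretion from the human gut endocrine cells, with no numeric limit stated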); conditions: NCI-H716 cells, at 10 µM, stronger effect = higher value
# [8] = HCT116 colon cancer cell growth inhibition, primary screen, CellTiter-Glo luminescence, NPC library (AID 1117342;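 active means compounds that lower survival of HCT116 colon cancer cells in the luminescence readout, no numeric limit stated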); conditions: at 20 µM (top of the series)
# [9] = reduced SW480 viability measured with CellTiter-Glo, NPC library, primary (AID 1117343;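 active means compounds that lower viability of the colon cancer cells in the luminescence readout, with no numeric limit stated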); conditions: CellTiter-Glo luminescence; at 20 µM (top of the series) unless noted
# [10] = NPC library primary testing for decreased DLD-1 cell viability via CellTiter-Glo (AID 1117346;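 active means compounds that lower survival of DLD-1 colon cancer cells in the luminescence readout, no cutoff given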); conditions: DLD-1 viability, CellTiter-Glo luminescence; at 20 µM (top of the series)
# [11] = EMT-state selective cytotoxicity in co-culture – imaging, PC-3E GFP, TEM4-18 mCherry, primary screen (AID 1345086;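 active means compounds killing one labelled cell type while sparing the other, by normalised counts and ratio limits, not self-fluorescent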;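 on all read-outs here: cells exposed to compound for 72 h before imaging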;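 on red/green cell ratio (normalised): normalised mesenchymal count divided by normalised epithelial count so high means epithelial killing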); conditions: PC-3E GFP / TEM4-18 mCherry co-culture, imaging cell counts, at 1 µM; for red/green cell ratio (normalised): actives lie on both sides, counts scaled to control wells, 1 = unselective
# [12] = viability loss with induced miR-34 in A549 – imaging, A549 dox-inducible miR-34, nuclei and caspase counts, primary screen (AID 1347080;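 active means compounds whose cell count with miR-34 switched on is under 0.7 times the count with it off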); conditions: A549 miR-34 inducible, Hoechst nuclei count, 48 h
# [13] = MELAS cybrid and Rieske KO viability enhancers – cell-based, MELAS cybrids, Rieske KO mouse fibroblasts, CellTiter-Glo, primary screen (AID 1508586;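 active means mean z-score across replicates of 1.96 or higher in either the MELAS or the Rieske mutant cell line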;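 further: z relative to plate mean and SD of compound and empty wells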); conditions: low glucose
# [14] = biological target: NAD(+) hydrolase SARM1 (Homo sapiens) (UniProt Q6SZW1); test: blocking NAD cleavage by SARM1 SAM-TIR – cell lysate, NAD-Glo luminescence (AID 1508614;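 active means compound whose remaining NAD level is above about 45 nM, limit read from the data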); conditions: SAM-TIR HEK293T lysate NADase, at 1 µM, stronger effect = higher value
# Chain of NAD(+) hydrolase SARM1 (Homo sapiens) (Q6SZW1 whole entry, looked up): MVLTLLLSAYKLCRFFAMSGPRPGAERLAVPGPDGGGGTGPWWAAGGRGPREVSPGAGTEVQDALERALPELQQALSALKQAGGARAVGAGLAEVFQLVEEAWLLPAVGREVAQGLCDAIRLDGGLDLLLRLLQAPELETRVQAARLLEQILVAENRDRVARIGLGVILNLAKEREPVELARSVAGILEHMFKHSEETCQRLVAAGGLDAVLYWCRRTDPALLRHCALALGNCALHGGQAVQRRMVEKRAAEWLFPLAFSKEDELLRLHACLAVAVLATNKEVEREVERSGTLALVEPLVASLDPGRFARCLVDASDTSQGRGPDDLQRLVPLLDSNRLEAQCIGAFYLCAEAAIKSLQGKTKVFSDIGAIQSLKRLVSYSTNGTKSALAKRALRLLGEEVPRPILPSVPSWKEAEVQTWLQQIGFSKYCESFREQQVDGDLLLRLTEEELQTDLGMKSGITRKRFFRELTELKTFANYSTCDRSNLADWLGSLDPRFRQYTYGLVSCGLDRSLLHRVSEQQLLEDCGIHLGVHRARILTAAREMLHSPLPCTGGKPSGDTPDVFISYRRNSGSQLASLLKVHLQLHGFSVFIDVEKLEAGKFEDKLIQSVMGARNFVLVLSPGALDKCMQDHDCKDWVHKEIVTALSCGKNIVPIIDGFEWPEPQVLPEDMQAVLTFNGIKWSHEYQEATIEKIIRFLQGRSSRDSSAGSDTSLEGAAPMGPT
# [15] = measured here: epithelial PC-3E GFP cell survival
# [16] = measured here: mesenchymal TEM4-18 mCherry cell survival
# [17] = stronger effect = lower value, cell number ratio, induced over uninduced
# [18] = measured here: relative caspase fold change +Dox/-Dox
# [19] = measured here: total cells with miR-34 induction, stronger effect = lower value
# [20] = measured here: total cells without miR-34 induction
# [21] = MELAS cybrid survival, CellTiter-Glo 48 h, stronger effect = higher value
# [22] = Rieske KO mouse fibroblast survival, CellTiter-Glo 72 h
compound,measurement,setting,value
O=C(O)[C@H](O)[C@@H](O)[C@H](O[C@@H]1O[C@H](CO)[C@H](O)[C@H](O)[C@H]1O)[C@H](O)CO,survival,[1],11.8 (inactive)
same,parasite load remaining,[2],68% (inactive) and 86.7% (inactive)
same,viability,[2],96.5% and 74.2%
same,nuclear beta-catenin stimulation,[3]; at 10 µM,-1.5% (inactive)
same,nuclear beta-catenin stimulation,"[3]; stimulation, at 2 µM",-0.6%
same,insulin secretion stimulation,[4],5.9% (inactive)
same,viability decrease,[5],94.4% (active)
same,tube area decrease,[6],-14.9% (inactive)
same,GLP1 secretion stimulation,[7],-3.6% (inactive)
same,inhibition of viability,[8],93% (active)
same,viability decrease (inhibition),[9],94% (active)
same,viability decrease (inhibition),[10],99.7% (active)
same,red/green cell ratio (normalised),[11],1.06 (inactive)
same,normalised cell number,[11]; [15],1.17
same,normalised cell number,[11]; [16],1.23
same,fold change,[12]; [17],0.847 (inactive)
same,fold change,[12]; [18],1.47
same,cell count,[12]; [19],8980
same,cell count,[12]; [20],10600
Nc1cc(C(Cl)=C(Cl)Cl)c(S(N)(=O)=O)cc1S(N)(=O)=O,survival,[1],8.08 (inactive)
same,parasite load remaining,[2],69.8% (inactive) and 78.4% (inactive) and 58% (inactive)
same,viability,[2],125% and 85.5% and 102%
same,nuclear beta-catenin stimulation,[3]; at 10 µM,3.8% (inactive)
same,nuclear beta-catenin stimulation,"[3]; stimulation, at 2 µM",4.2%
same,insulin secretion stimulation,[4],1.4% (inactive)
same,viability decrease,[5],19% (inactive)
same,tube area decrease,[6],7% (inactive)
same,GLP1 secretion stimulation,[7],12.7% (inactive)
same,inhibition of viability,[8],-3.03% (inactive)
same,viability decrease (inhibition),[9],-22% (inactive)
same,viability decrease (inhibition),[10],4.8% (inactive)
same,red/green cell ratio (normalised),[11],0.84 (inactive)
same,normalised cell number,[11]; [15],1.14
same,normalised cell number,[11]; [16],0.96
same,fold change,[12]; [17],0.893 (inactive) and 0.936 (inactive) and 0.859 (inactive)
same,fold change,[12]; [18],1.43 and 0.803 and 4.71
same,cell count,[12]; [19],8790 and 9570 and 11100
same,cell count,[12]; [20],9850 and 10200 and 12900
same,z-score,[13]; [21],-0.253 (inactive) and -0.139 (inactive)
same,z-score,[13]; [22],0.393 and 0.0455
same,remaining NAD,[14],10 nM (inactive)
COc1cccc2c1C(=O)c1c(O)c3c(c(O)c1C2=O)C[C@@](O)(C(C)=O)C[C@@H]3O[C@H]1C[C@H](N)[C@H](O)[C@H](C)O1,parasite load remaining,[2],-58.1% (inactive) and -0.15% (inactive) and 3.79% (active)
same,viability,[2],28.9% and 25.6% and 228%
same,nuclear beta-catenin stimulation,[3]; at 10 µM,61.7% (active)
same,nuclear beta-catenin stimulation,"[3]; stimulation, at 2 µM",102%
same,insulin secretion stimulation,[4],-0.6% (inactive)
same,viability decrease,[5],65.5% (active)
same,tube area decrease,[6],-9.1% (active)
same,GLP1 secretion stimulation,[7],3.4% (inactive)
same,inhibition of viability,[8],88.6% (active)
same,viability decrease (inhibition),[9],127% (active)
same,viability decrease (inhibition),[10],93.9% (active)
same,red/green cell ratio (normalised),[11],2.72 (active)
same,normalised cell number,[11]; [15],0.23
same,normalised cell number,[11]; [16],0.62
same,fold change,[12]; [17],0.88 (inactive) and 0.929 (inactive) and 0.993 (inactive)
same,fold change,[12]; [18],0.91 and 1.93 and 1.28
same,cell count,[12]; [19],2140 and 2610 and 2580
same,cell count,[12]; [20],2420 and 2800 and 2590
same,z-score,[13]; [21],-1.94 (inactive) and 4.97 (active)
same,z-score,[13]; [22],-1.44 and -0.671
same,remaining NAD,[14],10 nM (inactive)
CCN(CC)C(=O)c1ccc(O)c(OC)c1,survival,[1],14.3 (inactive)
same,parasite load remaining,[2],98.8% (inactive) and 82.6% (inactive) and 34.4% (inactive)
same,viability,[2],116% and 78.8% and 105%
same,nuclear beta-catenin stimulation,[3]; at 10 µM,0.4% (inactive)
same,nuclear beta-catenin stimulation,"[3]; stimulation, at 2 µM",-0.5%
same,insulin secretion stimulation,[4],-1.1% (inactive)
same,viability decrease,[5],-5.6% (inactive)
same,tube area decrease,[6],19.7% (inactive)
same,GLP1 secretion stimulation,[7],-0.9% (inactive)
same,inhibition of viability,[8],-33.9% (inactive)
same,viability decrease (inhibition),[9],107% (active)
same,viability decrease (inhibition),[10],-2.25% (inactive)
same,red/green cell ratio (normalised),[11],1.01 (inactive)
same,normalised cell number,[11]; [15],1.04
same,normalised cell number,[11]; [16],1.06
same,fold change,[12]; [17],0.99 (inactive) and 0.899 (inactive) and 0.849 (inactive)
same,fold change,[12]; [18],1.08 and 1.38 and 3.96
same,cell count,[12]; [19],10300 and 8560 and 11800
same,cell count,[12]; [20],10400 and 9520 and 13900
same,z-score,[13]; [21],-0.598 (inactive)
same,z-score,[13]; [22],-0.406
same,remaining NAD,[14],10 nM (inactive)
